An excerpt weighted towards active compounds, which were near 0.47% of everything screened.
AID inhibitor = blocks human AID cytidine deaminase activity; AID deamination FRET fluorescence, UDG-coupled, 4 h; Potency, µM (highest dose often 115 µM), actives largely listed as inhibitors; 91,000 tested, 0.32% active; also: nearly all actives have a fitted effect of over 25% in size
Target sequence (Q9GZX7 whole entry, looked up): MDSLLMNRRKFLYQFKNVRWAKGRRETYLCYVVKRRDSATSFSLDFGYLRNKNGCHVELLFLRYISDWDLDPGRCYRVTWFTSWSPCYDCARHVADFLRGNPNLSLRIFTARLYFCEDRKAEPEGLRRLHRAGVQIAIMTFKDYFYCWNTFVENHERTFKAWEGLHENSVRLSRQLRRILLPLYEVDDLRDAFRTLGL
UDG counterscr = UDG inhibition counter-screen; AID 1347430; FRET deamination/UDG coupled assay, UDG read, 4 h; 91,000 tested, 0.14% active; Potency, µM (series often up to 115 µM), for the others: at the highest dose activity change, negative = inhibition, actives largely listed as inhibitors; also: nearly all actives have a fitted effect of over 65% in size
An asterisk follows results filed as active; [ ] = dose if it differs, or a comment. Calls follow the shape of the dose curve; as a rule, active = well fitted curve in the direction sought with a large enough effect; inconclusive = small, poorly fitted or top-dose-only effect, or another doubt; inactive = no such curve, though single readings can be large; an effect the other way counts as inactive or inconclusive. % is scaled to controls: 0 for no effect and ±100 for the full control effect; potency is read from the fitted curve at half-maximal effect.

How did Cc1ccc(Cl)cc1NC(=O)Nc1nnc(N(C)Cc2ccccc2)s1 do in these assays?
AID inhibitor: inactive; UDG counterscr: 89µM*

How did Cn1nc(CC(=O)Nc2ccc(S(=O)(=O)N3CCCCCC3)cc2)c2ccccc2c1=O do in these assays?
AID inhibitor: inactive; UDG counterscr: -4%

How did CCCn1c(C(O)(c2nc3ccccc3n2CCC)C(F)(F)F)nc2ccccc21 do in these assays?
AID inhibitor: inactive; UDG counterscr: 0%

Results for CCc1nn(C(C)C(=O)N2CCN(c3cccc(C(F)(F)F)c3)CC2)c(=O)c2cc3occc3n12 (stereo not given) ?
AID inhibitor: 32µM*; UDG counterscr: -15%

What do the screens show for `CCCCC(=O)Nc1oc2c(C)cccc2c(=O)c1-c1ccccc1`?
AID inhibitor: inactive; UDG counterscr: 79µM*

Results for CC(C)Oc1ccc(CNC(=O)C2CCCCN2S(=O)(=O)c2ccc(F)cc2)cc1 (stereo not given) ?
AID inhibitor: inconclusive; UDG counterscr: 89µM*

What do the screens show for `Cc1ccc(Cl)cc1N(C)C(=O)c1cnc(N2CCOCC2)c2ccccc12`?
AID inhibitor: inactive; UDG counterscr: 51%

How did CCOC(=O)c1c(C)oc2nc(C)nc(NC(C)c3ccccc3)c12 (stereo not given) do in these assays?
AID inhibitor: 79µM*; UDG counterscr: -15%

Results for COc1ccc(CNCCC(c2ccc(C)cc2)c2ccco2)cc1 (stereo not given) ?
AID inhibitor: inactive; UDG counterscr: -4%

How did O=C(NCc1ccc(S(=O)(=O)N2CCCC2)cc1)c1n[nH]c2ccccc12 do in these assays?
AID inhibitor: inactive; UDG counterscr: 9%

What do the screens show for `Cc1c(Cl)cccc1-n1ncc(C(=O)N2CCN(c3ncccn3)CC2)c1C1CCN(C(=O)OC(C)(C)C)CC1`?
AID inhibitor: inactive; UDG counterscr: -9%

How did COC(=O)C1=C(C)N(c2cc(C)ccc2C)C(=S)NC1c1ccsc1 (stereo not given) do in these assays?
AID inhibitor: inactive; UDG counterscr: -9%

How did Cc1ccc(C)c(N2CCN(CCCNC(=O)c3ccc4nc(N5CCCCC5)sc4c3)CC2)c1 do in these assays?
AID inhibitor: 40µM*; UDG counterscr: -11%

Results for C=Cc1ccc(CSc2nc(-c3ccc(C)cc3)nc3c2Cc2c(CO)cnc(C)c2O3)cc1 ?
AID inhibitor: 32µM*; UDG counterscr: 6%

What do the screens show for `O=C(CC(F)(F)F)N(Cc1ccncc1)C1CC1`?
AID inhibitor: inactive; UDG counterscr: 0%

What do the screens show for `Cc1oc(-c2cccc(Cl)c2)nc1CN1CCC(C(=O)NCCCN2CCN(c3ccccc3F)CC2)CC1`?
AID inhibitor: inactive; UDG counterscr: -6%

What do the screens show for `CC(=O)C1=CC[C@H]2[C@@H]3CC[C@H]4C[C@@H](O)CC[C@]4(C)[C@H]3CC[C@]12C`?
AID inhibitor: inactive; UDG counterscr: -7%

Results for CCc1nc2ccccc2c(C(=O)OCC(=O)NC23CC4CC(CC(C4)C2)C3)c1C ?
AID inhibitor: inactive; UDG counterscr: -9%

How did Cc1ccccc1-n1cnnc1SCCC(=O)Nc1ccc(S(=O)(=O)N(C)C)cc1 do in these assays?
AID inhibitor: inactive; UDG counterscr: -5%

What do the screens show for `CCN(CC)C(=O)c1sc2c(c1C)c(=O)n(-c1ccc(C)c(C)c1)c(=O)n2Cc1cc(=O)n2ccccc2n1`?
AID inhibitor: inactive; UDG counterscr: -12%

What do the screens show for `CCc1ccc2c(c1)NC(c1ccc(OC)cc1)=NC(c1ccncc1)=N2`?
AID inhibitor: inconclusive; UDG counterscr: 89µM*

Results for Cc1ccc(NC(=O)c2c(C)nc3sc(C(=O)Nc4ccc(F)cc4)c(N)c3c2-c2ccccc2Cl)c(C)c1 ?
AID inhibitor: inactive; UDG counterscr: 11%

What do the screens show for `c1ccc(-c2noc(CSc3nnnn3C3CCCCC3)n2)cc1`?
AID inhibitor: inactive; UDG counterscr: 89µM*

Results for CCOc1ccc(-n2c(Cc3ccccc3)nnc2SCc2nc(-c3cccs3)no2)cc1 ?
AID inhibitor: 32µM*; UDG counterscr: inconclusive

What do the screens show for `N[C@@H](CCC(=O)N[C@H](CSN=O)C(=O)NCC(=O)O)C(=O)O`?
AID inhibitor: inactive; UDG counterscr: -12%

What do the screens show for `Cc1cc(N(C)Cc2ccccc2)n2nc(-c3ccc(C(C)(C)C)cc3)nc2n1`?
AID inhibitor: 35µM*; UDG counterscr: 0%

Results for C/C(=N/NC(=O)C1CCC(C(C)(C)C)CC1)C1CC2CCC1C2 (stereo not given) ?
AID inhibitor: inactive; UDG counterscr: -2%

Results for OC(COc1ccc(OCC(O)CN(Cc2ccccc2)Cc2ccccc2)cc1)CN(Cc1ccccc1)Cc1ccccc1 (stereo not given) ?
AID inhibitor: inactive; UDG counterscr: -7%

What do the screens show for `C=Cc1ccc(CSc2nc(-c3ccc(Cl)cc3)nc3c2Cc2c(CO)cnc(C)c2O3)cc1`?
AID inhibitor: inactive; UDG counterscr: -9%

Results for COc1cc(OC)c(N(C)C(=O)c2nn(C)c3c2CSc2ccccc2-3)cc1Cl ?
AID inhibitor: 45µM*; UDG counterscr: -17%[57.5 µM]

How did Oc1ccc(NCc2ccc(OCc3ccccc3)cc2)cc1 do in these assays?
AID inhibitor: 2.8µM*; UDG counterscr: -23%

Results for [N-]=[N+]=Nc1ccc(C(=O)CSC[C@H](NC(=O)CC[C@H](N)C(=O)O)C(=O)NCC(=O)O)cc1 ?
AID inhibitor: 89µM*; UDG counterscr: -6%

Results for O=C(CC1N=C2c3ccccc3N=C(SCc3ccccc3Cl)N2C1=O)NC1CCCCC1 (stereo not given) ?
AID inhibitor: inactive; UDG counterscr: 89µM*

How did COc1ccccc1NC(=O)Cn1nc(-c2ccc(C)cc2)c2c(c1=O)CCCC2 do in these assays?
AID inhibitor: inconclusive; UDG counterscr: 5%

Results for Cc1c(C(=O)NCCSc2ccc(Cl)cc2)oc2c1C(=O)CCC2 ?
AID inhibitor: inactive; UDG counterscr: -6%

Results for CC(C)CC(NC(=O)c1ccc(C(C)C)cc1)C(=O)O (stereo not given) ?
AID inhibitor: inactive; UDG counterscr: -2%

Results for CS(=O)(=O)Cc1ccc(CNCc2cccc3ccccc23)cc1 ?
AID inhibitor: inactive; UDG counterscr: 0%

How did O=[N+]([O-])c1ccc(C=Nc2cccc3ccccc23)cc1 do in these assays?
AID inhibitor: inactive; UDG counterscr: -7%

Results for CCOc1ccc(-n2c(C)nc3cc(C(=O)NCc4ccc(C)cc4)ccc32)cc1 ?
AID inhibitor: 32µM*; UDG counterscr: -15%

How did Nc1nccnc1C(=O)NCCNC(=O)c1ccco1 do in these assays?
AID inhibitor: inactive; UDG counterscr: 8%

What do the screens show for `COc1ccc(N2CCN(C(=O)C3CCN(Cc4nc(-c5ccc(Cl)cc5)oc4C)CC3)CC2)cc1`?
AID inhibitor: inactive; UDG counterscr: -7%

How did FC(F)(F)c1cccc(N/N=C/c2ccccc2Br)c1 do in these assays?
AID inhibitor: inactive; UDG counterscr: -8%

Results for CN(C(=O)c1nc(-c2cccc(F)c2)n2c1CCCCC2)c1ccccc1F ?
AID inhibitor: inactive; UDG counterscr: -2%

What do the screens show for `Cc1ccc(OCC(=O)N(Cc2nc(-c3ccccc3)no2)C(C)C)cc1C`?
AID inhibitor: inactive; UDG counterscr: 0%

Results for Cc1noc2ncnc(NCCc3ccccc3)c12 ?
AID inhibitor: inconclusive; UDG counterscr: -4%

What do the screens show for `COc1ccc(-c2noc(CSc3nnc(-c4ccccc4)n3C)n2)cc1`?
AID inhibitor: inactive; UDG counterscr: -24%

How did COC(=O)C1=C(C)NC(=O)NC1c1cn(-c2ccccc2)nc1-c1ccc(OC)c(Cl)c1 (stereo not given) do in these assays?
AID inhibitor: inactive; UDG counterscr: -21%

Results for C(=Nc1ccccc1)c1ccccc1OCc1ccccc1 ?
AID inhibitor: inactive; UDG counterscr: -6%

What do the screens show for `COc1ccc(CNc2oc(/C=C/c3cccc(OC)c3)nc2C#N)cc1`?
AID inhibitor: inactive; UDG counterscr: 89µM*

What do the screens show for `COc1ccc2nc(Nc3nc(C)c(CCC(C)C)c(=O)[nH]3)nc(C)c2c1`?
AID inhibitor: inactive; UDG counterscr: 3%

What do the screens show for `CCN(C(=S)Nc1cc(S(=O)(=O)N(C)C)ccc1C)c1cccc2ccccc12`?
AID inhibitor: 79µM*; UDG counterscr: inconclusive

Results for O=C(NCCN1CCN(C(=O)c2ccccc2)CC1)C(=O)Nc1ccccc1 ?
AID inhibitor: inactive; UDG counterscr: 14%

From PubChem
